16 molecules from PubChem BioAssay (NCATS) can be followed below.

Values without a mark were called inactive. Results filed as inconclusive are left out. Active and inactive are the calls of the source. Unless noted, the call rests on the fitted dose curve; in most records, active means well fitted curve in the direction sought with a large enough effect; inconclusive means small, poorly fitted or top-dose-only effect, or another doubt; inactive means no such curve, though single readings can be large; an effect the other way counts as inactive or inconclusive.

The target in experiment [1] is Arylsulfatase A (Homo sapiens) (UniProt P15289). Briefly: qHTS screen for enhancers of Arylsulfatase A (ASA1): LOPAC Validation Assay (AID 720538). Further: potency means the concentration at half of the fitted maximal effect. An outline of the steps: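 First, ASA-I179S fibroblasts from an MLD patient adhered for 6 hrs. Next, compounds were added for 48h. Then pNCS substrate (0.5mM final) with lysis buffer reacted 14h at room temperature before NaOH stop and fluorescence measurement.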
Chain of Arylsulfatase A (Homo sapiens) (P15289 whole entry, looked up): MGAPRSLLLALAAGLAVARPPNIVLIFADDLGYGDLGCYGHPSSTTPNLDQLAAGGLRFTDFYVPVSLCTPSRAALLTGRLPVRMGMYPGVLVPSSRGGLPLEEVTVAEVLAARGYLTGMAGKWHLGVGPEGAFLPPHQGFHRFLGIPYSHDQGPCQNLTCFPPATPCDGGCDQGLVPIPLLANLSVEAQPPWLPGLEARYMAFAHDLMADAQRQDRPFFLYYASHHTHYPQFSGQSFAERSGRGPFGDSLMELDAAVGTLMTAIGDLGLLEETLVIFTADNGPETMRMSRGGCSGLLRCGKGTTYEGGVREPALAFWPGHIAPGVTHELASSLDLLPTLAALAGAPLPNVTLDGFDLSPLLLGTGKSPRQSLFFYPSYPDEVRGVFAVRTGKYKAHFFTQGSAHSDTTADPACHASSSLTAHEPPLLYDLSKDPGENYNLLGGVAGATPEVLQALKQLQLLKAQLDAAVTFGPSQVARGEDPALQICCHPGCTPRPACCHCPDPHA
In general terms: qHTS replaces the single test concentration by a dilution series.

Experiment [2] is described as follows: qHTS for compounds that reverse cellular toxicity of Amyloid beta (A-beta) peptide in yeast: LOPAC Validation Assay (AID 720559).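 Further: plate controls were DMSO for no effect and equimolar ferric chloride plus clioquinol rescue for full effect.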 An outline of the steps: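 Activity is expressed relative to DMSO and an equimolar ferric chloride/clioquinol mix. Compounds were pinned into medium with A-beta-expressing yeast, grown 48 hr at 30 C, then read by absorbance at 600 nm.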

Experiment [3] can be described thus: qHTS for Activators of Parkin Expression: LOPAC Validation Assay (NLuc Reporter) (AID 720572;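 further: 0% = DMSO and 100% = positive control compound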). An outline of the steps:
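Neuronal line stably carrying a FLuc/NLuc coincidence reporter under the Parkin promoter, seeded 24 h, then dosed in 7-point series for 24 h at 37 C. NLuc luminescence read after FLuc; normalized to DMSO and positive control (100%).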

A short description of experiment [4]: qHTS for Activators of Parkin Expression: LOPAC Validation Assay (FLuc Reporter) (AID 720573;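 further: 0% = DMSO and 100% = positive control compounds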). An outline of the steps: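 A neuronal cell line harbouring FLuc and NLuc reporters behind the Parkin promoter was exposed to compounds for 24 h. Firefly luciferase signal, measured after 10 min with detection reagent, was scaled to DMSO and positive-control wells.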

Experiment [5] has as its target Hexokinase-4 (Homo sapiens) + Glucokinase regulatory protein (Homo sapiens) (UniProt P35557+Q14397). As to the kind of experiment: qHTS assay for inhibitors of recombinant human GCK-GKRP interaction: Diaphorase-coupled assay (AID 743205). The procedure, abridged: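 Inhibitors of the GCK–GKRP complex relieve GKRP suppression of GCK, detected through a G6PDH–diaphorase cascade reducing resazurin. Human GST-GCK and FLAG-GKRP are used at 10 nM with 5 mM glucose and 0.4 mM ATP.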

A short description of experiment [6]: qHTS assay for small molecule agonists of the antioxidant response element (ARE) signaling pathway (AID 651741; active means well fitted activation curve with a large enough effect in the signal ratio; the % refers to the signal ratio; further: potency means the concentration at half of the fitted maximal effect). The procedure, abridged: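 ARE-bla HepG2 cells (beta-lactamase reporter under ARE control) were plated at 2,000 cells/well, preincubated 5 h at 37 C/5% CO2, then treated with DMSO-dissolved compounds for 16 h at 37 C; LiveBLAzer B/G FRET substrate added, fluorescence read after 2 h at room temperature.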

The nature of experiment [7]: qHTS assay for environmental chemicals that activate the Aryl hydrocarbon Receptor (AhR) signaling pathway (AID 651777). Further: % of control where 0% means no effect; nearly all actives have a fitted effect of over 15% in size. The conditions noted are these: 1A2-DRE human hepatoma cells, luciferase, 24 h; hits give high values. An outline of the steps: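 Human hepatoma 1A2-DRE cells, stably carrying a dioxin response element and CYP1A2 promoter driving luciferase, were exposed to compounds for 24 hr at 37 C and 5% CO2. Luciferase signal was then read after 30 min One-Glo at room temperature.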

Experiment [8] is described as follows: qHTS assay for small molecule agonists of the antioxidant response element (ARE) signaling pathway measured by Nrf2-dependant transcriptional activity (AID 720636; active means well fitted curve in the direction sought with a large enough effect in the repeat runs; an effect the other way counts as inactive or inconclusive; further: % of control where 0% means no effect). The procedure, abridged:
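ARE-luc HepG2 cells carrying an Nrf2-responsive luciferase reporter were plated in medium with 1% dialyzed FBS, left 6 hr at 37 C to attach, then exposed to compound for 16 hr. Luciferase luminescence was read after ONE-Glo addition.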

Experiment [9] is described as follows: qHTS assay for small molecule agonists of the antioxidant response element (ARE) signaling pathway measured by Nrf2-dependant transcriptional activity - cell viability counter screen (AID 720653; active means well fitted curve in the direction sought with a large enough effect in the repeat runs; an effect the other way counts as inactive or inconclusive; further: on the % scale 0 is the no-effect control and ±100 the full control effect). To be noted: ARE-bla HepG2 viability, CellTiter-Glo ATP luminescence, 16 h; hits give low values. An outline of the steps: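 ARE-bla HepG2 cells (2,000/well) rested 5 hrs at 37C/5% CO2, then exposed to compounds in DMSO for 16 hrs. Viability was read in the same wells as intracellular ATP by luminescence, 30 min at room temperature after reagent addition.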

Experiment [10] in a line: qHTS assay for small molecule activators of the p53 signaling pathway (AID 651743; active means well fitted activation curve with a large enough effect in the signal ratio, not every such curve was filed as active; the % refers to the signal ratio; further: series mostly up to about 92 µM; % of control where 0% means no effect). To be noted: HCT-116 p53RE-bla, beta-lactamase FRET ratio, 16 h; hits give high values. The procedure, abridged:
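p53RE-bla HCT-116 cells with a stably integrated beta-lactamase reporter under p53 response elements were plated, rested 5 hours at 37 C/5% CO2, then exposed to compounds in DMSO for 16 hours at 37 C. LiveBLAzer B/G FRET substrate was read after 2 hours at room temperature.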

Experiment [11] is described as follows: qHTS assay for small molecule activators of the nuclear factor-kappa B (NF-kB) signaling pathway (AID 651749; active means well fitted activation curve with a large enough effect in the signal ratio; the % refers to the signal ratio; further: series mostly up to about 77 µM; % of control where 0% means no effect). To be noted: NF-kB-bla ME-180 cells, beta-lactamase FRET ratio, 16 h; hits give high values. The procedure, abridged:
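ME-180 cells stably carrying a beta-lactamase reporter under an NF-kB response element were exposed to compound or DMSO vehicle for 16 hr at 37C, 5% CO2. Pathway activation was read by FRET, since reporter expression disrupts FRET.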

In experiment [12] the target is Peroxisome proliferator-activated receptor alpha (Homo sapiens) (UniProt Q07869). Briefly: qHTS assay for small molecule agonists of the peroxisome proliferator-activated receptor alpha (PPARalpha) signaling pathway (AID 651778). Further: potency means the concentration at half of the fitted maximal effect. On max response: % of control where 0% means no effect. The conditions noted are these: PathHunter PPARalpha complementation, chemiluminescence, 6 h; max response: hits give high values. The procedure, abridged: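 Cells plated at 2,000/well and held overnight at 37 C, 5% CO2, then compound added by pin tool for 6 hr; after PathHunter detection reagent and 60 min at room temperature, chemiluminescence from enzyme complementation was read.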
Chain of Peroxisome proliferator-activated receptor alpha (Homo sapiens) (Q07869 whole entry, looked up): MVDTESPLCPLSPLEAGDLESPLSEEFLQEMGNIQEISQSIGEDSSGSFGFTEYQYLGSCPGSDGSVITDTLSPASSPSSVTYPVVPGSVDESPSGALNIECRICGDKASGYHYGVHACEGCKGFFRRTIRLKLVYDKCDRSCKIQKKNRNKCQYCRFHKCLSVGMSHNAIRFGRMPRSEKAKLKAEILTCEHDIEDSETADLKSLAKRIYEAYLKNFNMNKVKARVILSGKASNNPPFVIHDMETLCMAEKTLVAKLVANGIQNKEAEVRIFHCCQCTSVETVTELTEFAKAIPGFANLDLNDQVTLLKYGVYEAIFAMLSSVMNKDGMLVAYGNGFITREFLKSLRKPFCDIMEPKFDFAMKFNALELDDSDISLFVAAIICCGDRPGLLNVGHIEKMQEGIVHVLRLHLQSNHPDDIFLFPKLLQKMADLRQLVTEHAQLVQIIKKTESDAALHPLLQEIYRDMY

Chain of Hexokinase-4 (Homo sapiens) + Glucokinase regulatory protein (Homo sapiens) (P35557 whole entry, looked up): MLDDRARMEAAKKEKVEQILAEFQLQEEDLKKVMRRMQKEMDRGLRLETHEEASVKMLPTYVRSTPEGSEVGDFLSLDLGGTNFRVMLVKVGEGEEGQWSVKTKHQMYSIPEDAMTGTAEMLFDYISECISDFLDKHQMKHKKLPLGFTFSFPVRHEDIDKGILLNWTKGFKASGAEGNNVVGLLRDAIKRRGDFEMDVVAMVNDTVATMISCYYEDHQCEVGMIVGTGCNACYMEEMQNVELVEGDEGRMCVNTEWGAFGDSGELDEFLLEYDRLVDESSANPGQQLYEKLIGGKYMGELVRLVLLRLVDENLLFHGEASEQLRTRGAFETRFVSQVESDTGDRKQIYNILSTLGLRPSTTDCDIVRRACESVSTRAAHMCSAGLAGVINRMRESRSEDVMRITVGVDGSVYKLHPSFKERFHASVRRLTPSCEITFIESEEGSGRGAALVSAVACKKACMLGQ
Chain of Hexokinase-4 (Homo sapiens) + Glucokinase regulatory protein (Homo sapiens) (Q14397 whole entry, looked up): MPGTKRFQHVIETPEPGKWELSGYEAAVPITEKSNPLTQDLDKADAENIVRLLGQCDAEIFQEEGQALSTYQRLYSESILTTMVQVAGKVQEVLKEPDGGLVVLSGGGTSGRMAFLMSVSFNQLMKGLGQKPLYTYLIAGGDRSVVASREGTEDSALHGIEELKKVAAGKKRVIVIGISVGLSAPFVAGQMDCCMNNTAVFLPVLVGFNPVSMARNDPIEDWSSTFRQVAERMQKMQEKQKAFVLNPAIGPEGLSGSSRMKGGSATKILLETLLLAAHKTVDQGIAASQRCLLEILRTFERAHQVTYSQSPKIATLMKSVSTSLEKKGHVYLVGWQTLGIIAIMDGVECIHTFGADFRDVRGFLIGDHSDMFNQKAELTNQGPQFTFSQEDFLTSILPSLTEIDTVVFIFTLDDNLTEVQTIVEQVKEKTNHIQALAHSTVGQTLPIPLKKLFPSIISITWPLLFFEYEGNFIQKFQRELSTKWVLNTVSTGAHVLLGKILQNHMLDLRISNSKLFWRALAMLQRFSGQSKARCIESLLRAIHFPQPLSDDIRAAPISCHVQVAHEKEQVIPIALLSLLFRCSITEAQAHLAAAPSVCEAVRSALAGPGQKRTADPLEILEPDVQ

With `NCCC1CCCC(CCN)N1` (centres undefined), the Potency result in [1], in experiment [3], in [4] and in experiment [5] was “inactive” in each case. In addition, the result in [2] was inactive.
As for `C/C(=C\c1ccc(C(=O)O)cc1)c1ccc2c(c1)C(C)(C)CCC2(C)C`, in [6], the Potency is 27.3 µM (active). Besides, in experiment [7], the activation was 0.324%. The result in experiment [2] and in experiment [8] was inactive. Also, the Potency entry in experiment [4] and in experiment [5] was “inactive” each time. Moreover, in [9], the max response was -1.94%.
Turning to `CCCCCCCCCCCCCCSCC(=O)O`, the results for the activation in experiment [10], in [11] and in experiment [7] were 1.79%, 3.35% and 0.376%, respectively. For the same molecule, the Potency in experiment [12] is 10 µM (active). Besides, in [2], the result was inactive. Moreover, the Potency entry in [3], in [4] and in experiment [5] was “inactive” throughout. Besides, in experiment [9], the max response is 2.74%.
As for `CCCC(=O)NCCc1c2n(c3ccc(OC)cc13)CCCc1ccccc1-2`, the Potency entry in experiment [1], in experiment [3], in experiment [4] and in [5] was “inactive” in each case. For the same molecule, in experiment [2], the molecule was called inactive.
For `N[C@@H](Cc1ccc(F)cc1)C(=O)O`, the Potency entry in experiment [1], in [3], in experiment [4] and in [5] was “inactive” each time. For the same molecule, the call in experiment [2] was inactive.
With `CC1=C(/C=C/C(C)=C/C=C/C(C)=C\C(=O)O)C(C)(C)CCC1`, the activation is -4.89% in [10], -1.8% in [11] and 6.61% in [7]. The results for the max response in experiment [12] and in [9] were 0.529% and 3.98%, respectively. Besides, the call in [2] was inactive. In addition, the Potency result in experiment [3] and in [5] was “inactive” in each case.
On to `NOCC(=O)O`, for which the Potency entry in experiment [1], in experiment [3], in experiment [4] and in [5] was “inactive” in each case. Further, the molecule was classed as inactive in [2].
Consider `C[C@@H](NCCc1ccc(O)cc1)[C@@H](O)c1ccc(O)cc1`, for which the Potency entry in experiment [1], in [3], in experiment [4] and in [5] was “inactive” throughout. The outcome in experiment [2] was inactive.
For `N=C(N)SCCN`, the Potency entry in experiment [1], in [3], in [4] and in experiment [5] was “inactive” in each case. Besides, the molecule was called inactive in experiment [2].
On to `CCCCC[C@H](CC(=O)NO)C(=O)N[C@H](C(=O)N1CCC[C@H]1CO)C(C)C`, for which the Potency result in [1], in experiment [3], in experiment [4] and in [5] was “inactive” throughout. Moreover, in experiment [2], the call was inactive.
As to `[N-]=[N+]=Nc1ccc(C(=O)CSC[C@H](NC(=O)CC[C@H](N)C(=O)O)C(=O)NCC(=O)O)cc1`, the Potency result in experiment [1], in experiment [3], in experiment [4] and in experiment [5] was “inactive” in each case. In experiment [2], the call was inactive.
On to `c1ccc(CN2CCC3(CCCc4ccccc43)CC2)cc1`, for which the Potency result in experiment [1], in [3], in [4] and in experiment [5] was “inactive” throughout. In addition, in experiment [2], the call was inactive.
In the case of `Cc1cc(Cn2cnc3c2C[C@@H](C(=O)O)N(C(=O)C(c2ccccc2)c2ccccc2)C3)ccc1N`, the Potency entry in experiment [1], in [3], in experiment [4] and in experiment [5] was “inactive” each time. Besides, the outcome in experiment [2] was inactive.
Take `O=C(O)[C@H]1NCCC[C@H]1C(=O)O`: the Potency result in experiment [1], in experiment [3], in experiment [4] and in experiment [5] was “inactive” in each case. In [2], the molecule was classed as inactive.
Consider `CCC1(O)CC2CN(CCc3c([nH]c4ccccc34)[C@@](C(=O)OC)(c3cc4c(cc3OC)N(C=O)C3[C@]45CCN4CC=C[C@@](CC)([C@@H](OC(C)=O)[C@]3(O)C(=O)OC)[C@H]45)C2)C1` (some centres undefined), for which the Potency result in [1], in experiment [3], in [4] and in experiment [5] was “inactive” throughout. Moreover, the molecule was called inactive in experiment [2].
For `COc1cc2c(CCNC(C)=O)c[nH]c2cc1O`, the Potency in [1] is 37.9 µM (active). Moreover, the outcome in [2] was inactive. The Potency entry in experiment [3], in experiment [4] and in [5] was “inactive” in each case.
